Compound activity deposited in PubChem by National Center for Advancing Translational Sciences (NCATS).
The sample as a whole holds a higher share of hits than the screen did.
nsP2pro primary: Primary qHTS for inhibitors of NSP2Pro chikungunya virus (CHIKV) | Polyprotein P1234 (Chikungunya virus (strain S27-African prototype)), Q8JUX6 | hit rate 1.1% among 31,000 | FRET peptide cleavage, nsP2pro, fluorescence 1 h | Potency, µM (doses to about 24.9 µM), hits mostly inhibitors; further: nearly all actives have a fitted effect of over 60% in size
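Recombinant nsP2pro (150 nM) was preincubated with compound 15 min at room temperature in 10 mM Tris-HCl pH 8.0, 0.01% Tween 20. Peptide 2 FRET substrate (2.5 uM) was then added and fluorescence read after 1 h. Seven-point series, up to 25 uM.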
CHIKV nsP2 cell: Secondary cell base assay for inhibitors of NSP2Pro Chikungunya virus (CHIKV) | shares compounds with nsP2pro primary | cell-based CHIKV nsP2 protease reporter assay | Potency, µM (titrated, usually from 51.1 µM), usual class: inhibitors | hit rate 10% among 450 | AID 1964100, 2024; further: nearly all actives have a fitted effect of over 70% in size
Target sequence (Q8JUX6 220-798 limits assumed): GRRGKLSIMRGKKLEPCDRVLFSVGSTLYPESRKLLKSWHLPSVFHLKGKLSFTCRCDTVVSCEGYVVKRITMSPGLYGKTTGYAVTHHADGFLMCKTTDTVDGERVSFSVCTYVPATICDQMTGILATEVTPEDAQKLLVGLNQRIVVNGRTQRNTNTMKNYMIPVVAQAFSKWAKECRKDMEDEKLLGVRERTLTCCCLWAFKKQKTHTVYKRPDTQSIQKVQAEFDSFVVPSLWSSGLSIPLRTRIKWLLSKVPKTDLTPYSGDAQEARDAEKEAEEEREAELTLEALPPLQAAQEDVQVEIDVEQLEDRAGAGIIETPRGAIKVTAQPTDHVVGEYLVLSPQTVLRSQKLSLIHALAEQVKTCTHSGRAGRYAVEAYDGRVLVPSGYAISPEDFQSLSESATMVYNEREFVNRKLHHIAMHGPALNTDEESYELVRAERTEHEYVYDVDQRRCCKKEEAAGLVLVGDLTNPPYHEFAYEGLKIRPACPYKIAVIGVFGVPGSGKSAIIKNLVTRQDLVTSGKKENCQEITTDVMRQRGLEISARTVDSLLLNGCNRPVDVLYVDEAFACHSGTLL
CHIKV NSP2 FL: Selectivity profile for inhibitors of NSP2Pro chikungunya virus (CHIKV): Full length NSP2 enzyme counterscreen (CHIKV-NSP2). shares compounds with nsP2pro primary. hit rate 39% among 410. Full-length CHIKV NSP2 protease enzymatic counterscreen. Potency, µM (series often up to 50.7 µM), usual class: inhibitors; further: nearly all actives have a fitted effect of over 65% in size
Furin counterscr: Selectivity profile for inhibitors of NSP2Pro chikungunya virus (CHIKV): Human furin counterscreen. Potency, µM (highest dose often 50.6 µM), hits mostly inhibitors. hit rate 6% among 410. Recombinant human furin enzymatic counterscreen, fluorogenic substrate. AID 1964102, 2024. shares compounds with nsP2pro primary
nsP2 NS23 pep: Selectivity profile for inhibitors of NSP2Pro chikungunya virus (CHIKV): Endogenous NS2/3 peptide Counterscreen. shares compounds with nsP2pro primary. Purified CHIKV nsP2 protease, endogenous NS2/3 peptide cleavage. Potency, µM (series often up to 51 µM), most hits filed as inhibitors. hit rate 34% among 410; further: nearly all actives have a fitted effect of over 55% in size
Papain cs: Selectivity profile for inhibitors of NSP2Pro chikungunya virus (CHIKV): Papain Counterscreen; hit rate 5% among 410; Potency, µM (highest dose often 51 µM), actives largely listed as inhibitors; AID 1964104, 2024; purified papain protease activity, enzymatic inhibition; shares compounds with nsP2pro primary
nsP2pro conf qHTS: Confirmatory qHTS for inhibitors of NSP2Pro chikungunya virus (CHIKV); shares compounds with nsP2pro primary; CHIKV nsP2 protease enzymatic activity, qHTS; Potency, µM (doses to about 25.5 µM), actives largely listed as inhibitors; hit rate 43% among 410; AID 1964105, 2024; further: nearly all actives have a fitted effect of over 75% in size
HCV NS3 4A cs: Selectivity profile for inhibitors of NSP2Pro chikungunya virus (CHIKV): NS34A-HCV Counterscreen | shares compounds with nsP2pro primary | HCV NS3/4A protease biochemical counterscreen | Potency, µM (highest dose often 50.9 µM), most hits filed as inhibitors | hit rate 20% among 410 | AID 1964106, 2024; further: nearly all actives have a fitted effect of over 55% in size
Numbers stand for hits; 0 = inactive; ? = inconclusive. The call rests on the fitted dose curve.

SMILES | nsP2pro primary | others
C[C@H](NCCc1ccc(O)cc1)[C@H](O)c1ccc(O)cc1 | 0
Cc1ccc(OCC(=O)N2CCN(CCc3ccncc3)CC2)cc1 | 0
O=S(=O)(NCc1cccc2ccccc12)c1cc(Cl)c(Oc2cccc(N3CCNCC3)c2)s1 | 0
C[C@H](NC(=O)[C@H](Cc1ccccc1)NC(=O)OCc1ccccc1)C(=O)CF | ? | CHIKV nsP2 cell=0;CHIKV NSP2 FL=?;Furin counterscr=0;nsP2 NS23 pep=0;Papain cs=0.046µM;nsP2pro conf qHTS=?;HCV NS3 4A cs=0
CC[C@H](C)[C@@H]1NC(=O)[C@H](Cc2ccc(OC)cc2)NC(=O)CCCSC[C@@H](C(=O)N2CCC[C@H]2C(=O)N[C@@H](CC(C)C)C(=O)NCC(N)=O)NC(=O)[C@H](CC(N)=O)NC(=O)[C@H](CCC(N)=O)NC1=O | 0
O=C(NC1CCCCC1)N1Cc2[nH]cnc2C[C@H]1c1nc(-c2ccccc2)no1 | 0
Cc1nnc(-c2ccccc2C(C)C)nc1NCc1ccc(-c2cccnc2)cc1 | 0
Cc1ccc(CN2C(=O)OC(c3cccc(NC(=O)c4ccc(F)cc4)c3)C2C(=O)NC2CC2)cc1 (centres undefined) | 0
Cc1n[nH]c(C)c1CNC(=O)C12CCCC=C1N(Cc1ccccc1)C(=O)CC2 (centres undefined) | 0
Cc1cccc(-c2csc3ncnc(Sc4nnnn4C)c23)c1 | 0
CC#Cc1cncc(-c2ccc3c(c2)[C@@]2(N=C(C)C(N)=N2)C2(CCC(OC)CC2)C3)c1 (some centres undefined) | 0
O=C(N[C@H]1CO[C@H]2[C@@H]1OC[C@@H]2Nc1nccc(-c2ccc(-c3ccccc3)cc2)n1)C1CCCCC1 | 0
CCC(CC)c1cc([C@H]2CN3CC[C@H]2C[C@@H]3CO)nc(-c2ccncc2)n1 | 0
CCc1nc(-c2c3n(c(=O)n(CC(=O)NC4CCCC4)c2=O)CCCCC3)no1 | 0
CCOc1ccc(/C=C/C(=O)Nc2sc3c(c2C(=O)OC)C(C(=O)OC)CC3)cc1 (centres undefined) | 2.75µM | CHIKV nsP2 cell=0;CHIKV NSP2 FL=?;Furin counterscr=0;nsP2 NS23 pep=4.72µM;Papain cs=0;nsP2pro conf qHTS=3.65µM;HCV NS3 4A cs=0
Cc1n[nH]c(C)c1CCC(=O)Nc1cccn2nc(C3CCC3)nc12 | 0
Cc1cn2nc(C(=O)NC3CCC(C)CC3)cc2c(N2CCCC2)n1 (centres undefined) | 0
CC(=O)OC[C@]12[C@H](OC(C)=O)C(=O)[C@@H]3[C@@H](O)[C@@]14O[C@@]3(C)COC(=O)c1cccnc1[C@@H](C)[C@H](C)C(=O)O[C@@H]([C@H](O)[C@@H]2OC(C)=O)[C@]4(C)O | 0
O=C(Nc1cccnc1)C1CCCCC1 | 0
O=C1Nc2ccccc2CC12CCN(Cc1cccnc1)C2 (centres undefined) | 0
